According to the supplement of paper PMC12282887:
± gives the standard deviation of the averaged measurements.

Assays:
Test in all cases: promoter activity interaction Z-score (Lux/OD deviation from empty-vector control); higher = stronger promoter induction by the compound
[1] = system: E. coli BW25113 acrABp lux reporter
How it was run: (§1)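 OD600 and luminescence of E. coli BW25113 reporter cultures (40 µl LB Lennox, 384-well plates, 37°C) were measured every 30 min for 12 h. Integration ran over 0–8 h for wild type or 1–9 h for deletion strains, and wells with growth below 10% of the median were dropped. The score is the Z-transformed residual of growth-normalised luminescence fitted against a control.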

[2] = system: E. coli BW25113 marRABp lux reporter
How it was run: as §1

[3] = system: E. coli BW25113 micFp lux reporter
How it was run: as §1

[4] = system: E. coli BW25113 ompFp lux reporter
How it was run: as §1

[5] = system: E. coli BW25113 robp lux reporter
How it was run: as §1

[6] = system: E. coli BW25113 soxSp lux reporter
How it was run: as §1

[7] = system: E. coli BW25113 tolCp lux reporter
How it was run: as §1

[8] = 11.4 µg/ml, genetic background: wild type
[9] = 11.4 µg/ml, genetic background: ΔmarA
[10] = 11.4 µg/ml, genetic background: Δrob
[11] = 11.4 µg/ml, genetic background: ΔsoxS
[12] = 22.8 µg/ml, genetic background: wild type
[13] = 22.8 µg/ml, genetic background: ΔmarA
[14] = 22.8 µg/ml, genetic background: Δrob
[15] = 22.8 µg/ml, genetic background: ΔsoxS
[16] = 45.5 µg/ml, genetic background: wild type
[17] = 45.5 µg/ml, genetic background: ΔmarA
[18] = 45.5 µg/ml, genetic background: Δrob
[19] = 45.5 µg/ml, genetic background: ΔsoxS
[20] = 91.1 µg/ml, genetic background: wild type
[21] = 91.1 µg/ml, genetic background: ΔmarA
[22] = 91.1 µg/ml, genetic background: Δrob
[23] = 91.1 µg/ml, genetic background: ΔsoxS

`Cn1c(=O)[nH]c2[nH]c(=O)[nH]c2c1=O` [1-Methyluric acid] was tested, and the “promoter activity interaction Z-score” value [1, 8] was -0.104 ± 0.078, the “promoter activity interaction Z-score” value [1, 9] was 0.564 ± 0.66 and the “promoter activity interaction Z-score” value [1, 10] was -0.212 ± 0.12. The “promoter activity interaction Z-score” value [1, 11] was 0.297 ± 0.53, the “promoter activity interaction Z-score” value [1, 12] was 0.00584 ± 0.0026 and the “promoter activity interaction Z-score” value [1, 13] was 0.938 ± 0.94. The “promoter activity interaction Z-score” value [1, 14] was -0.286 ± 0.35, the “promoter activity interaction Z-score” value [1, 15] was 0.0572 ± 0.41 and the “promoter activity interaction Z-score” value [1, 16] was -0.247 ± 0.3. The “promoter activity interaction Z-score” value [1, 17] was -0.354 ± 0.38, the “promoter activity interaction Z-score” value [1, 18] was -0.533 ± 0.26 and the “promoter activity interaction Z-score” value [1, 19] was 0.207 ± 0.88. The “promoter activity interaction Z-score” value [1, 20] was -0.104 ± 0.14, the “promoter activity interaction Z-score” value [1, 21] was 0.464 ± 0.1 and the “promoter activity interaction Z-score” value [1, 22] was -0.246 ± 0.046. For the same compound, the “promoter activity interaction Z-score” value [1, 23] was 0.186 ± 0.74, the “promoter activity interaction Z-score” value [2, 8] was 0.0849 ± 0.054 and the “promoter activity interaction Z-score” value [2, 9] was -0.0996 ± 0.1. For the same compound, the “promoter activity interaction Z-score” value [2, 10] was -0.0237 ± 0.035, the “promoter activity interaction Z-score” value [2, 11] was -0.145 ± 0.068 and the “promoter activity interaction Z-score” value [2, 12] was -0.0689 ± 0.41. The “promoter activity interaction Z-score” value [2, 13] was -0.0515 ± 0.28, the “promoter activity interaction Z-score” value [2, 14] was -0.217 ± 0.19 and the “promoter activity interaction Z-score” value [2, 15] was -0.242 ± 0.1. The “promoter activity interaction Z-score” value [2, 16] was -0.206 ± 0.59, the “promoter activity interaction Z-score” value [2, 17] was -0.417 ± 0.023 and the “promoter activity interaction Z-score” value [2, 18] was -0.419 ± 0.29. For the same compound, the “promoter activity interaction Z-score” value [2, 19] was -0.415 ± 0.043, the “promoter activity interaction Z-score” value [2, 20] was -0.367 ± 0.052 and the “promoter activity interaction Z-score” value [2, 21] was 0.16 ± 0.19. The “promoter activity interaction Z-score” value [2, 22] was -0.423 ± 0.058, the “promoter activity interaction Z-score” value [2, 23] was -0.211 ± 0.17 and the “promoter activity interaction Z-score” value [3, 8] was -0.0236 ± 0.39. For the same compound, the “promoter activity interaction Z-score” value [3, 9] was 0.118 ± 0.021, the “promoter activity interaction Z-score” value [3, 10] was 0.0501 ± 0.18 and the “promoter activity interaction Z-score” value [3, 11] was 0.153 ± 0.11. The “promoter activity interaction Z-score” value [3, 12] was 0.0921 ± 0.34, the “promoter activity interaction Z-score” value [3, 13] was 0.0777 ± 0.13 and the “promoter activity interaction Z-score” value [3, 14] was 0.162 ± 0.1. For the same compound, the “promoter activity interaction Z-score” value [3, 15] was -0.0599 ± 0.019, the “promoter activity interaction Z-score” value [3, 16] was -0.0797 ± 0.0059 and the “promoter activity interaction Z-score” value [3, 17] was 0.0715 ± 0.14. For the same compound, the “promoter activity interaction Z-score” value [3, 18] was -0.119 ± 0.051, the “promoter activity interaction Z-score” value [3, 19] was 0.323 ± 0.18 and the “promoter activity interaction Z-score” value [3, 20] was -0.191 ± 0.057. The “promoter activity interaction Z-score” value [3, 21] was 0.0296 ± 0.15, the “promoter activity interaction Z-score” value [3, 22] was -0.0667 ± 0.089 and the “promoter activity interaction Z-score” value [3, 23] was 0.409 ± 0.52. The “promoter activity interaction Z-score” value [4, 8] was 0.326 ± 0.31, the “promoter activity interaction Z-score” value [4, 9] was 0.693 ± 0.12 and the “promoter activity interaction Z-score” value [4, 10] was 0.46 ± 0.48. The “promoter activity interaction Z-score” value [4, 11] was 0.431 ± 0.45, the “promoter activity interaction Z-score” value [4, 12] was 0.321 ± 0.41 and the “promoter activity interaction Z-score” value [4, 13] was 0.558 ± 0.49. For the same compound, the “promoter activity interaction Z-score” value [4, 14] was 0.739 ± 0.54, the “promoter activity interaction Z-score” value [4, 15] was 0.326 ± 0.25 and the “promoter activity interaction Z-score” value [4, 16] was -0.32 ± 0.069. The “promoter activity interaction Z-score” value [4, 17] was 0.0147 ± 0.41, the “promoter activity interaction Z-score” value [4, 18] was -1.23 ± 0.62 and the “promoter activity interaction Z-score” value [4, 19] was -0.438 ± 0.48. For the same compound, the “promoter activity interaction Z-score” value [4, 20] was 0.135 ± 0.01, the “promoter activity interaction Z-score” value [4, 21] was 0.619 ± 0.048 and the “promoter activity interaction Z-score” value [4, 22] was -0.101 ± 0.29. For the same compound, the “promoter activity interaction Z-score” value [4, 23] was 0.374 ± 1.1, the “promoter activity interaction Z-score” value [5, 8] was -0.269 ± 0.61 and the “promoter activity interaction Z-score” value [5, 9] was 0.351 ± 0.24. The “promoter activity interaction Z-score” value [5, 10] was 0.112 ± 0.039, the “promoter activity interaction Z-score” value [5, 11] was 0.0211 ± 0.46 and the “promoter activity interaction Z-score” value [5, 12] was 0.161 ± 0.081. The “promoter activity interaction Z-score” value [5, 13] was 0.493 ± 0.4, the “promoter activity interaction Z-score” value [5, 14] was 0.0711 ± 0.33 and the “promoter activity interaction Z-score” value [5, 15] was -0.912 ± 0.1. For the same compound, the “promoter activity interaction Z-score” value [5, 16] was -0.286 ± 0.13, the “promoter activity interaction Z-score” value [5, 17] was -0.426 ± 0.29 and the “promoter activity interaction Z-score” value [5, 18] was -1.18 ± 0.44. For the same compound, the “promoter activity interaction Z-score” value [5, 19] was -0.966 ± 0.2, the “promoter activity interaction Z-score” value [5, 20] was 0.057 ± 0.46 and the “promoter activity interaction Z-score” value [5, 21] was 0.0892 ± 0.25. For the same compound, the “promoter activity interaction Z-score” value [5, 22] was -0.403 ± 0.09, the “promoter activity interaction Z-score” value [5, 23] was -0.691 ± 0.56 and the “promoter activity interaction Z-score” value [6, 8] was 0.261 ± 0.1. The “promoter activity interaction Z-score” value [6, 9] was 0.522 ± 0.037, the “promoter activity interaction Z-score” value [6, 10] was 0.347 ± 0.19 and the “promoter activity interaction Z-score” value [6, 11] was 0.264 ± 0.44. For the same compound, the “promoter activity interaction Z-score” value [6, 12] was 0.256 ± 0.0038, the “promoter activity interaction Z-score” value [6, 13] was 0.598 ± 0.099 and the “promoter activity interaction Z-score” value [6, 14] was 0.475 ± 0.19. For the same compound, the “promoter activity interaction Z-score” value [6, 15] was 0.221 ± 0.36, the “promoter activity interaction Z-score” value [6, 16] was 0.22 ± 0.037 and the “promoter activity interaction Z-score” value [6, 17] was 0.334 ± 0.14. For the same compound, the “promoter activity interaction Z-score” value [6, 18] was 0.132 ± 0.069, the “promoter activity interaction Z-score” value [6, 19] was -0.0814 ± 0.51 and the “promoter activity interaction Z-score” value [6, 20] was 0.104 ± 0.3. For the same compound, the “promoter activity interaction Z-score” value [6, 21] was 0.366 ± 0.082, the “promoter activity interaction Z-score” value [6, 22] was 0.122 ± 0.097 and the “promoter activity interaction Z-score” value [6, 23] was 0.0852 ± 0.84. For the same compound, the “promoter activity interaction Z-score” value [7, 8] was -0.101 ± 0.82, the “promoter activity interaction Z-score” value [7, 9] was 0.236 ± 0.64 and the “promoter activity interaction Z-score” value [7, 10] was 0.123 ± 0.14. The “promoter activity interaction Z-score” value [7, 11] was 0.273 ± 0.67, the “promoter activity interaction Z-score” value [7, 12] was 0.46 ± 0.55 and the “promoter activity interaction Z-score” value [7, 13] was 0.0925 ± 0.54. For the same compound, the “promoter activity interaction Z-score” value [7, 14] was 1.34 ± 1.4, the “promoter activity interaction Z-score” value [7, 15] was -0.689 ± 1 and the “promoter activity interaction Z-score” value [7, 16] was 0.324 ± 0.25. The “promoter activity interaction Z-score” value [7, 17] was 0.169 ± 0.61, the “promoter activity interaction Z-score” value [7, 18] was -0.992 ± 0.65 and the “promoter activity interaction Z-score” value [7, 19] was 0.413 ± 0.89. For the same compound, the “promoter activity interaction Z-score” value [7, 20] was 0.769 ± 0.93, the “promoter activity interaction Z-score” value [7, 21] was 0.232 ± 0.41 and the “promoter activity interaction Z-score” value [7, 22] was 0.664 ± 0.066. The “promoter activity interaction Z-score” value [7, 23] was 0.553 ± 0.38.
